# Where “and” joins values, the source holds several entries; their conditions need not be identical. Equal entries are not always repeated. Inconclusive results are not listed. Calls of active or inactive are those of the source. Unless noted, the call rests on the fitted dose curve; in most records, active means well fitted curve in the direction sought with a large enough effect; inconclusive means small, poorly fitted or top-dose-only effect, or another doubt; inactive means no such curve, though single readings can be large; an effect the other way counts as inactive or inconclusive.
# Legend:
# [1] = molecular target: Calcium and integrin-binding protein 1 (Homo sapiens) (UniProt Q99828); experiment: Primary qHTS for Identification of Calcium Integrin Binding Protein 1 (CIB1) Competitor (AID 1508620); conditions: CIB1-GST / FITC-alphaIIb peptide fluorescence polarization; series mostly up to 114 µM;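 further: GST tagged CIB1 binding a fluorescein labelled alphaIIb integrin peptide tracer; top concentration of the series differs between compounds; on the % scale 0 is the no-effect control and ±100 the full control effect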
# Calcium and integrin-binding protein 1 (Homo sapiens), sequence (Q99828 whole entry, looked up): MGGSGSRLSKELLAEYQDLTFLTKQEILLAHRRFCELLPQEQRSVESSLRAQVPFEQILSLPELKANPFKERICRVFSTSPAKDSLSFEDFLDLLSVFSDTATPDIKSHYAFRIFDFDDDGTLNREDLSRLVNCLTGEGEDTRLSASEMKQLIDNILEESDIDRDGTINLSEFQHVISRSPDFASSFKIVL
# Procedure, shortened: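 CIB1-GST (1 uM final) and compound incubated 15 min at room temperature before adding FITC-alphaIIb peptide tracer (100 nM final). Competition for binding read by fluorescence polarization (ex 480, em 540) after another 15 min at room temperature.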
# [2] = molecular target: Cytochrome P450 2D6 (Homo sapiens) (UniProt P10635); experiment: Cytochrome P450 family 2 subfamily D member 6 (CYP2D6) small molecule antagonists: luciferase biochemical (cell-free) qHTS assay (AID 1645840; active means well fitted curve in the direction sought with a large enough effect in the repeat runs; an effect the other way counts as inactive or inconclusive; further: nearly all actives have a fitted effect of over 55% in size; further: potency means the concentration at half of the fitted maximal effect); conditions: P450-Glo CYP2D6 enzyme, luciferin luminescence, 1 h; series mostly up to 57.4 µM
# Cytochrome P450 2D6 (Homo sapiens), sequence (P10635 whole entry, looked up): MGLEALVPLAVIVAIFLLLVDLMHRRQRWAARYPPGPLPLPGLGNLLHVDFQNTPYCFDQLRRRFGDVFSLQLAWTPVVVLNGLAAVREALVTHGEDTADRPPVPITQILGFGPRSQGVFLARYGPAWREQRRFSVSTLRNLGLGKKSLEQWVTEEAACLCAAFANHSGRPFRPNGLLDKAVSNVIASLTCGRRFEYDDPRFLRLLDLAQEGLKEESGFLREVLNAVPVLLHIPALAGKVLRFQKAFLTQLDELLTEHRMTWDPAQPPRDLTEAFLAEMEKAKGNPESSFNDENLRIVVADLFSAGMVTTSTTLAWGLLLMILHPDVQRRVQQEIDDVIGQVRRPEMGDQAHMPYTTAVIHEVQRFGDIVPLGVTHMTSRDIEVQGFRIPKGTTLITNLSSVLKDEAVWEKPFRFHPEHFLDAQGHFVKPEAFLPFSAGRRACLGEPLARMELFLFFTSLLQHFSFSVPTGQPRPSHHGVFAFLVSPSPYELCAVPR
# Procedure, shortened: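 P450-Glo luminescent screen: recombinant CYP2D6 enzyme–proluciferin substrate mix preincubated with compound 10 min at room temperature, then NADPH regeneration added for 1 h at room temperature. Detection reagent added for 20 min; luciferin light read as relative luminescence units.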
# [3] = molecular target: Cytochrome P450 2C9 (Homo sapiens) (UniProt P11712); experiment: Cytochrome P450 family 2 subfamily C member 9 (CYP2C9) small molecule antagonists: luciferase biochemical (cell-free) qHTS assay (AID 1645842; active means well fitted curve in the direction sought with a large enough effect in the repeat runs; an effect the other way counts as inactive or inconclusive; further: nearly all actives have a fitted effect of over 55% in size; further: potency means the concentration at half of the fitted maximal effect); conditions: P450-Glo CYP2C9 enzyme assay, luciferin luminescence; series mostly up to 57.4 µM
# Cytochrome P450 2C9 (Homo sapiens), sequence (P11712 whole entry, looked up): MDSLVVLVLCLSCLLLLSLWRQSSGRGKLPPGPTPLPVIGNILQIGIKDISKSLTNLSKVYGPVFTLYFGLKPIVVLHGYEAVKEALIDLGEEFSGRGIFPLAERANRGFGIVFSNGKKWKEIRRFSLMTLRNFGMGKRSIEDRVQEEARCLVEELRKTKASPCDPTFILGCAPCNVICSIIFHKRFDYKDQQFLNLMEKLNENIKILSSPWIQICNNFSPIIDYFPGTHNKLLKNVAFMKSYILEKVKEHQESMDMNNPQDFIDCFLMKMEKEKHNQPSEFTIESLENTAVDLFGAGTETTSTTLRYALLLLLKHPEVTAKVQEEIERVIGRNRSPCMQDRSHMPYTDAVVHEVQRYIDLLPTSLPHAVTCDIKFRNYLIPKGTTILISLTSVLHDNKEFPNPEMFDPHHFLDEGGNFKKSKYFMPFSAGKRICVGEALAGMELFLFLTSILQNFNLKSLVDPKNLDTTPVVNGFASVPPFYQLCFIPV
# Procedure, shortened: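 Luminescence, after 20 min with luciferin detection reagent, reflected CYP2C9 turnover during a 1 h NADPH-driven reaction at 37C. Enzyme-substrate mix contained 0.4% bovine serum albumin and was preincubated with compound 10 min at room temperature.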
# [4] = Primary qHTS for inhibitors of nuclear receptor binding SET domain protein 2 (NSD2) in an isogenic RCH-ACV NSD2 p.E1099K mutant (9B) (AID 1645876); conditions: RCH-ACV NSD2 E1099K (9B) viability, CellTiter-Glo, 72 h; series mostly up to 44.9 µM; further: nearly all actives have a fitted effect of over 70% in size; further: potency means the concentration at half of the fitted maximal effect
# [5] = Primary qHTS for inhibitors of nuclear receptor binding SET domain protein 2 (NSD2) in an RCH-ACV wild type WT cells (2C) (AID 1645877); conditions: RCH-ACV (leukaemia line) NSD2 WT (2C) viability, CellTiter-Glo, 72 h; series mostly up to 44.9 µM; further: nearly all actives have a fitted effect of over 70% in size; further: potency means the concentration at half of the fitted maximal effect
# [6] = molecular target: Catechol O-methyltransferase (Homo sapiens) (UniProt P21964); experiment: Confirmatory Screen for Target Class Profiling of Small Molecule Inhibitors of Methyltransferases (AID 1745852); conditions: MTase-Glo luminescence, SAH detection, recombinant enzyme; measured here: COMT max response; stronger effect = lower value
# Catechol O-methyltransferase (Homo sapiens), sequence (P21964 whole entry, looked up): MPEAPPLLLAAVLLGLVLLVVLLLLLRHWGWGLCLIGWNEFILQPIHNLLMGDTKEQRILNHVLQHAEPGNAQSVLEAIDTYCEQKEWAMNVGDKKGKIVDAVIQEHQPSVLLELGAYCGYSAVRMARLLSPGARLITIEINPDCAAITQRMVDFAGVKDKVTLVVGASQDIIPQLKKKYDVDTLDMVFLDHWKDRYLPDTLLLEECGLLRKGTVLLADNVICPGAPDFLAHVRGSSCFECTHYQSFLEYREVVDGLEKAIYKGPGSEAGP
# [7] = molecular target: N-terminal Xaa-Pro-Lys N-methyltransferase 1 (Homo sapiens) (UniProt Q9BV86); experiment: Confirmatory qHTS for Inhibitors of N-terminal methyltransferase 1 (NTMT1): MTaseGlo Assay (AID 1645874); conditions: NTMT1 enzyme, MTase-Glo SAH luminescence; series mostly up to 100 µM; further: potency means the concentration at half of the fitted maximal effect; nearly all actives have a fitted effect of over 65% in size
# N-terminal Xaa-Pro-Lys N-methyltransferase 1 (Homo sapiens), sequence (Q9BV86 whole entry, looked up): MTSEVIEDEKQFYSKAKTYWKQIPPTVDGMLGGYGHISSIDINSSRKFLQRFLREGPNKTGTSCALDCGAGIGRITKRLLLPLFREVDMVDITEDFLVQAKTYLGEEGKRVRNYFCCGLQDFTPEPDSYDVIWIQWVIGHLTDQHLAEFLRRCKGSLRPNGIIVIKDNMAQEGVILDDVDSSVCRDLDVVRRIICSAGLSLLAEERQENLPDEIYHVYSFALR
# Procedure, shortened: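 NTMT1 (125 nM) preincubated 15 min with compound and 100 uM SAM, then 1 uM SPKRIA peptide added for 30 min at room temperature. SAH detected by MTase-Glo luminescence; normalized to no-enzyme and DMSO controls, fitted to 4-parameter Hill.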
SMILES,Potency [1],Potency [2],Potency [3],Potency [4],Potency [5],activity [6] [%],Potency [7]
CCS(=O)(=O)N1CCN(c2ccc(Nc3ncc(C(N)=O)c(NC4CC4)n3)cc2)CC1,inactive,inactive,19000 nM (active),230 nM (active) and 417 nM (active),258 nM (active) and 417 nM (active),-6.02,–
CCNC(=O)Nc1ccc(-c2nc3c(c(N4CCOC[C@@H]4C)n2)CCN(c2ncccn2)C3)cc1,inactive,10700 nM (active),–,0.0728 µM (active),0.103 µM (active),–,–
O=C(O)CC1CCC(c2ccc(-c3ccc4nc(C(=O)NCc5ccc(OC(F)(F)F)cc5)cn4c3)cc2)CC1 (stereo not given),inactive,inactive,–,inactive,inactive,–,–
CC1(c2nc3c(C(N)=O)cccc3[nH]2)CCCN1 (stereo not given),inactive,inactive,–,inactive,–,–,–
CCOc1cc(N2CCC(O)CC2)ccc1Nc1ncc2c(n1)N(C1CCCC1)CCC(=O)N2C,inactive,inactive,–,2.05 µM (active),1.83 µM (active),–,–
CC(=O)NC1=NN(C(C)=O)C(C)(c2ccccc2)S1 (stereo not given),inactive,inactive,–,4.59 µM (active),4.09 µM (active),–,–
O=C(Nc1ccccc1)N1CCN(Cc2ccc3ccccc3n2)CC1,inactive,inactive,10700 nM (active),inactive,inactive,–,–
O=C(Nc1ccc(S(=O)(=O)Nc2ccccc2Cl)c(Cl)c1)c1ccccn1,inactive,inactive,674 nM (active),inactive,inactive,–,–
N#Cc1ccc(-c2cnc3[nH]cc(NC(=O)c4cccnc4)c3c2)cc1,inactive,inactive,2680 nM (active),7.28 µM (active),5.15 µM (active),1.05,–
CC(C)C(CO)Nc1nc(Nc2ccc(C(=O)O)c(Cl)c2)c2ncn(C(C)C)c2n1 (stereo not given),inactive,inactive,–,inactive,inactive,–,–
CNS(=O)(=O)CC1CCC(N(C)c2ncnc3[nH]ccc23)CC1 (stereo not given),inactive,inactive,inactive,–,–,-6.68,–
COc1cc2nc(N3CCCC3)nc(NCCCCCN3CCCC3)c2cc1OC,inactive,4770 nM (active),inactive,4.59 µM (active),5.15 µM (active),-4.52,–
C[C@@H](Oc1cc(-n2cnc3ccc(OC4CCN(C)CC4)cc32)sc1C(N)=O)c1ccccc1C(F)(F)F,inactive,8490 nM (active),–,0.0325 µM (active),0.0258 µM (active),-76.5,12600 nM (active)
Cc1cccc(S(=O)(=O)N2CCC[C@@H]2CCN2CCC(C)CC2)c1,inactive,2390 nM (active),inactive,inactive,inactive,–,–
CC(C)(C(=O)NCC(F)(F)C(F)(F)F)C(=O)NC1C(=O)Nc2ccccc2-c2ccccc21 (stereo not given),inactive,10700 nM (active),9520 nM (active),–,14.5 µM (active),–,–
COc1ncc2cc(C(=O)Nc3cc(C(=O)NCc4cccc(Cl)c4)ccc3Cl)c(=O)[nH]c2n1,inactive,inactive,–,6.51 µM (active),5.8 µM (active),–,–
COc1cc(NC(=O)Nc2cccc(CNC(=O)O[C@H]3CCOC3)c2)ccc1-c1cnco1,inactive,338 nM (active),37.9 nM (active),0.459 µM (active),0.728 µM (active),-5.78,–
O=C(Nc1nc2ccccc2n1CCc1ccccc1)c1ccccc1,inactive,inactive,–,6.49 µM (active),5.15 µM (active),–,–
CNC(=S)NS(=O)(=O)c1cc(CCNC(=O)c2cc(Cl)ccc2OC)ccc1OC,inactive,inactive,6740 nM (active),inactive,inactive,–,–
COc1cccc(-c2cc(NCc3ccc4c(c3)OCO4)nc(N)n2)c1,inactive,756 nM (active),2680 nM (active),0.205 µM (active),0.163 µM (active),-1.69,–
CN(c1ccccc1CNc1nc(Nc2ccc3c(c2)CC(=O)N3)ncc1C(F)(F)F)S(C)(=O)=O,inactive,23900 nM (active),1510 nM (active),1.29 µM (active),1.03 µM (active),-5.57,–
O=C(O)c1cc(-c2c(-c3ccccc3)nn3ccccc23)n[nH]c1=O,inactive,inactive,–,inactive,inactive,–,–
O=C(c1cccc(Cl)c1F)N1CCN(Cc2cccc(Nc3nccs3)n2)CC1,inactive,1690 nM (active),–,0.817 µM (active),0.728 µM (active),–,–
CC(C)c1nc(-c2ccc(NC(=O)Nc3cccc(C(F)(F)F)c3)c3ccccc23)c2c(N)nccn12,inactive,67.4 nM (active),301 nM (active),0.578 µM (active),1.45 µM (active),-5.14,–

# — PubChem BioAssay (NCATS)
